# Laboratory results as given in PubChem BioAssay AID588856 (National Center for Advancing Translational Sciences (NCATS), 2011).
# Several values for one entry are separate records, joined by “and”; a condition that tells them apart may be missing. Equal entries are not always repeated. Out of some 410,000 compounds screened, about 3,100 (0.76%) were called active. Entries that show only a call come without a potency. Calls come from the whole dose curve; as a rule, active = well fitted cell-killing curve with a large enough effect; inactive = no such curve, though single readings can be large or run the other way. This excerpt belongs to a sample that is enriched for actives. More than one record can exist for a structure, and the calls need not agree.
# Test: qHTS for Inhibitors of TGF-b: Cytotox Counterscreen
# Details: HepG2 CAGA-GFP viability, ATP luminescence, 18 h; series mostly up to 46.1 µM
# Summary of the method: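 CellTiter-Glo luminescence gave cytotoxicity after 18 hours at 37 degrees C. The cells were HepG2 CAGA-GFP in 1% FBS DMEM, stimulated with 500 pg/mL TGF-beta after compound addition. %Activity was normalised to no-cell wells (complete cell-killing) and DMSO (no toxicity), and curves were fitted and classified.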
# Potency is the fitted concentration of half-maximal effect.
row,SMILES,Potency
1,COC(=O)c1ccc(NC(=O)CN(c2ccc(C)cc2)S(=O)(=O)c2c(C)n[nH]c2C)cc1,inactive
2,CCS(=O)(=O)c1nc(S(=O)(=O)c2ccc(C)cc2)c(NCc2ccc(Cl)cc2)s1,inactive
3,CCOC(=O)Nc1ccc2c(c1)N(C(=O)CCCl)c1ccccc1[S@]2=O,12.6 µM (active)
4,CCCCC(=O)N(C)c1c(CC)nc2c(OCc3ccc(Cl)cc3Cl)cccn12,12.6 µM (active)
5,O=C(NCCc1ccccc1)c1cnc2sc(N3CCCC3)nn2c1=O,inactive
6,COc1cccc(CNC(=O)C(=O)NCC(c2cccs2)S(=O)(=O)c2ccccc2)c1 (stereo not drawn),inactive
7,Nc1ccc(Nc2ccccc2)cc1,12.6 µM (active)
8,Nc1ccc(/C=C/c2ccnc3ccccc23)c([N+](=O)[O-])c1,inactive
9,CO[C@H]1O[C@@H]2O[C@@]3(C)CC[C@@H]4[C@@H](C)CC[C@@H]([C@H]1C)[C@@]24OO3,inactive
10,CCCn1c(SCC(=O)Nc2c(C)cccc2C)nnc1C(C)C,inactive
11,CC(=O)OCC(NC(=O)C(Cc1ccccc1)NC(=O)OC(C)(C)C)C1OC(n2ccc(=O)[nH]c2=O)C(OC(C)=O)C1OC(C)=O (stereo not drawn),inactive
12,Cc1ccc(CCNC(=O)Cn2c(-c3cccs3)cc3cc(F)ccc32)cc1,inactive
13,Cc1ccc2nc(N3CCN(c4cccc(Cl)c4)CC3)c3nnnn3c2c1,inactive
14,COCC(C)NC(=O)COc1nncc2ccccc12 (stereo not drawn),inactive
15,Cc1ccc2c(=O)cc(C(=O)Nc3sc4c(c3C(=O)NCc3cccnc3)CCCC4)oc2c1,inactive
16,COc1ccc(CCNC(=O)c2ccc(-n3c(C)cc4c3CCCC4)cc2)cc1OC,inactive
17,COc1cc2nc(C#Cc3nc4cc(OC)c(OC)cc4[nH]3)[nH]c2cc1OC,inactive
18,CCCn1nc(C(=O)NNC(=O)CCOc2ccccc2OCC)c2ccccc2c1=O,inactive
19,CSc1ccc(CCNC(=O)c2cc(C)nc3c2c(C)nn3-c2cccc(F)c2)cc1,inactive
20,O=C(O)C1CC=CC2CCN(C3CCCCC3)C(=O)C21 (stereo not drawn),inactive
21,COc1ccccc1-c1noc(-c2ccc(NCc3ccccc3)c([N+](=O)[O-])c2)n1,inactive
22,CCOC(=O)c1scc(-c2ccccc2)c1S(=O)(=O)Nc1ccccc1F,inactive
23,CCOC(=O)c1c(NC(=O)C(C)Sc2c[nH]c3ccccc23)sc2c1CCC2 (stereo not drawn),25.1 µM (active)
24,Brc1ccc2c(c1)NC(c1cccnc1)=NC(c1ccccc1)=N2,inactive
25,Cc1cccc2sc(N(CCCN(C)C)C(=O)CCS(=O)(=O)c3ccccc3)nc12,7.08 µM (active)
26,CC(C)OCCCn1c(SCC(=O)c2ccccc2)nc2c(sc3ccccc32)c1=O,inactive

row,SMILES,Potency
1,COc1ccc(/C=C/c2noc(-c3ccccc3O)n2)cc1OC,inactive
2,Cc1cccc(CC(=O)N2CC(=O)Nc3ccc(F)cc3C2c2ccccc2)c1 (stereo not drawn),inactive
3,O=C(Nc1ccc2oc(-c3ccc(O)c(Br)c3)nc2c1)c1cc2ccccc2o1,inactive
4,CCn1c2ccccc2c2cc(NC(=O)COc3ccc(C)cc3C)ccc21,inactive
5,CCCN(CCC)CCCNC(=O)Cn1ncc2c3ccccc3n(Cc3ccccc3)c2c1=O,inactive
6,O=C(NCCc1ccc(Cl)cc1)c1ccc2c(c1)N(Cc1ccc(F)cc1)C(=O)CS2,inactive
7,CCCSc1ncc(Cl)c(C(=O)Nc2c(C(=O)Nc3ccccc3)oc3ccccc23)n1,inactive
8,CN(C)c1ccc(/C=C/C=C/c2ccnc3ccccc23)cc1,inactive
9,COc1ccccc1N1CCN(c2ncnc3onc(-c4cccc(Cl)c4)c23)CC1,inactive
10,CCN(CC)S(=O)(=O)c1ccc(N2CCCC2)c(NC(=O)c2ccc([N+](=O)[O-])o2)c1,inactive
11,Cc1ccc(-c2nc(SCc3ccc(Br)cc3)n3[nH]c(=O)cc3n2)cc1,5.01 µM (active)
12,CCN(CC)c1nc(C#N)nc(OC)n1,inactive
13,Oc1ccccc1C1=NN(c2ccccc2)C(c2ccccc2)C1 (stereo not drawn),10 µM (active)
14,CCC1CCCCN1S(=O)(=O)c1ccc(NC(=O)c2cc(=O)c3ccccc3o2)cc1 (stereo not drawn),inactive
15,CCC(=O)N1CCc2cc(CNC(=O)Nc3ccccc3Cl)ccc21,inactive
16,CCOC(=O)c1ccc(N2C(=O)c3n[nH]c(C)c3C2c2ccc(O)c(OC)c2)cc1 (stereo not drawn),inactive
17,O=C(Oc1ccc(-c2nc(-c3ccccn3)no2)cc1)c1ccccc1,5.01 µM (active)
18,Cc1ccc(-c2cnc(C(O)c3cc(Cl)cc(Cl)c3)[nH]2)cc1 (stereo not drawn),inactive
19,Cc1ccc(CN2CCC(CNC(=O)c3cnn(-c4ccccc4Cl)c3C3CCN(C(=O)OC(C)(C)C)CC3)CC2)cc1,17.8 µM (active)
20,COc1ccccc1C(=O)N/C(=C/c1ccco1)C(=O)Nc1ccc(C(=O)O)cc1,inactive
21,c1ccc2cc3c(NCCN4CCOCC4)ccnc3cc2c1,3.55 µM (active)
22,COc1ccc(CCNCc2c(-c3ccccc3)n(C)c3ccccc23)cc1,12.6 µM (active)
23,Cc1ccccc1C(=O)Nc1sc2c(c1C(=O)N1CCC(C)CC1)CCCC2,inactive
24,CSc1nc(Nc2ccc(F)cc2)cc(-c2ccccc2)n1,inactive
25,Cc1c(CCO)sc[n+]1CC(=O)c1ccc2ccccc2c1,inactive
26,O=C(CN(Cc1ccccc1)C(=O)c1ccc2c(c1)OCCO2)NCc1ccc2c(c1)OCO2,inactive

row,SMILES,Potency
1,CC(C)c1ccc(Cn2c(COc3ccccc3)nc3ccccc32)cc1,inactive
2,CC(C)(C)c1ccc(C(=O)NCC(c2ccco2)S(=O)(=O)c2ccc(F)cc2)cc1 (stereo not drawn),inactive
3,COc1ccc(-c2cn3nc(N4CCC(C(=O)Nc5cccc(C)c5C)CC4)sc3n2)cc1,inactive
4,Cc1cccc(NC(=O)c2nc(S(=O)(=O)Cc3ccccc3)ncc2Cl)c1,11.2 µM (active)
5,COc1ccc(CNC(=O)c2cc3c(-c4ccccc4F)nn(C)c3s2)c(OC)c1,inactive
6,CC(C)CC[n+]1ccn(C2=C([O-])c3ccccc3C(=O)/C2=N\S(=O)(=O)c2ccccc2)c1,5.62 µM (active)
7,COc1cccc(NC(=O)CSc2cc(=O)n(C)c3ccc(Cl)cc23)c1,inactive
8,OC[C@@H]1O[C@H](n2cnc3c(SCc4ccccc4)ncnc32)[C@H](O)[C@H]1O,inactive
9,O=c1n(Cc2cccc(C(F)(F)F)c2)c2ccccc2c2nc(-c3ccccc3)nn12,inactive
10,O=C(COc1ccccc1C(=O)Nc1ccccc1)Nc1cccc(F)c1,inactive
11,COc1cc(SC#N)ccc1N=Cc1c(C)[nH]n(-c2ccc(C)cc2)c1=O,12.6 µM (active)
12,COc1ccc(C(=O)Nc2ccccc2C(=O)N/N=C/c2ccc(O)c(OC)c2)cc1,3.55 µM (active)
13,COc1ccc(-c2nc3cnccn3c2NC(C)(C)CC(C)(C)C)cc1O,inactive
14,CCCn1c(NCc2ccc(N(CC)CC)cc2)nc2ccccc21,inactive
15,CSc1nnc(NC(=O)c2nc(S(=O)(=O)Cc3ccc(C)cc3)ncc2Cl)s1,15.8 µM (active)
16,O=C(CSc1nccn1Cc1ccc(F)cc1)NCc1ccccc1,inactive
17,CCCCN1C(=O)c2[nH]nc(-c3ccccc3O)c2C1c1cccc(OCc2ccccc2)c1 (stereo not drawn),14.1 µM (active)
18,Cc1ccc(N2C(=O)C3N=NN(CC(=O)N4N=C(c5cccc6ccccc56)CC4c4ccccc4)C3C2=O)cc1 (stereo not drawn),inactive
19,CCCOc1cccc(C(=O)Nc2cccc(NC(=O)c3ccc(C(C)(C)C)cc3)c2)c1,inactive
20,O=C(O)c1ccc(Cn2c(SCc3ccc(F)cc3)nc3ccncc32)cc1,inactive
21,COc1ccccc1NC(=O)C1=C(C)Nc2ncnn2C1c1sccc1C (stereo not drawn),inactive
22,COc1ccc(NC(=O)C(=O)NCc2ccco2)cc1,inactive
23,O=C(Nc1ccccc1Cl)N1CCC(CN2CCCCC2)CC1,inactive
24,COc1ccc(Cl)cc1NC(=O)CN(C)Cc1ccc(OC)c(OC)c1,inactive
25,CCOc1ccc(CNC(=O)C2CCCN(c3nnc(C)c4c(C)n(-c5ccccc5)nc34)C2)cc1 (stereo not drawn),inactive and 12.6 µM (active)
26,C/C=C/NNC(=O)Cc1ccc(OC)cc1,inactive
